Hit rate of the full screen: of about 310,000 compounds, about 410 (0.13%) were called active. Inconclusive results (about 2%) are left out. The rule behind the calls is not given here. The list is a sample of the results. Results with a measured potency or affinity are listed apart.
Experiment: inhibition of RSV-induced cytopathic effect – HEp-2 cells, primary 10 µM value included (AID 2391)
Conditions: at 10 µM, active compounds read high

CPE inhibition, inactive:
CC(C)CNC(=O)c1cccc(NC(=O)Cc2ccc(Br)cc2)c1 15.3%
CC(=O)/C(C#N)=C1\NC(=O)C(Cc2ccc(F)cc2)S1 (configuration not stated) 12.6%
CCc1ccc(CC2S/C(=C(\C#N)C(C)=O)NC2=O)cc1 (configuration not stated) 6.6%
CC(=O)/C(C#N)=C1\NC(=O)C(Cc2cc(Cl)ccc2Cl)S1 (configuration not stated) 14%
CC(=O)/C(C#N)=C1\NC(=O)C(Cc2ccc(C)c(Cl)c2)S1 (configuration not stated) 15%
CC1CCCN(c2nc3c(c(=O)n(C)c(=O)n3C)n2CCSc2nc3ccccc3o2)C1 (configuration not stated) 1.2%
COc1ccccc1NC(=O)C(=O)NCC1COc2ccccc2O1 (configuration not stated) 5.12%
NS(=O)(=O)c1ccc(CCNC(=O)CSc2nc3ccccc3c(=O)n2CCC(=O)N2CCCCC2)cc1 0.56%
Cn1c(=O)c2[nH]c(-c3ccccc3O)nc2n(C)c1=O 9.42%
c1csc(-c2nc3ccccc3[nH]2)c1 4.14%
Cc1cc(=O)[nH]c(-c2ccccc2O)n1 0.17%
c1ccc(-c2nc(-c3cccs3)[nH]c2-c2ccccc2)cc1 1.1%
O=S(=O)(NC(=NCc1ccccc1)c1ccccc1F)c1ccccc1 0.88%
COc1ccc(CNC(=O)CN(Cc2ccc(F)cc2)C(=O)CCC(=O)Nc2nccs2)cc1 0.79%
CC(OC(=O)c1cccc([N+](=O)[O-])c1)C(=O)NCc1ccc2c(c1)OCO2 (configuration not stated) 2.66%
COCc1cc(C)nc(NC2CC(C)(C)NC(C)(C)C2)c1C#N -1.99%
C=CCn1c2ccccc2c2nnc(SCc3ccc4nonc4c3)nc21 3.57%
Cn1c2ccccc2c2nnc(SCc3ccc4nonc4c3)nc21 -0.67%
CCCn1c2ccccc2c2nnc(SCC(=O)Nc3cc(C)on3)nc21 1.54%
CCn1c2ccccc2c2nnc(SCC(=O)Nc3c(C)n(C)n(-c4ccccc4)c3=O)nc21 17.8%
Nc1nnc(COc2cccc(C(F)(F)F)c2)s1 1.04%
COC(=O)c1ccc(C(=O)OC)c(NC(=O)C2CC2)c1 1.03%
COc1ccc2cc(CN(CCCN3CCOCC3)Cc3nnnn3C3CCCC3)c(=O)[nH]c2c1 -0.3%
CCOc1ccccc1N(CC)C(=O)c1ccc2c(=O)n3c(nc2c1)CCCCC3 4.24%
Cc1c(Cl)ccc2c1NC(=O)C21NC(CCC(N)=O)[C@H]2C(=O)N(c3ccc(Cl)cc3)C(=O)[C@H]21 (some centres not stated) 2.04%
C[N+](C)(C)CC/C=C1/c2ccccc2CSc2ccccc21 -0.47%
C/C(=N\O)c1oc2ccc3c(C)cc(=O)oc3c2c1C 21.3%
Cc1ccc(/C(=N\O)c2oc3c(C)c4oc(=O)cc(C)c4cc3c2C)cc1 -1.6%
CCC(Cc1ccccc1)NC(=O)C1CC1 (configuration not stated) -0.41%
O=[N+]([O-])c1ccc(CN2CCN(c3ccc([N+](=O)[O-])cc3)CC2)cc1 8.04%
COc1ccc(CNC(=S)NCc2ccc(OC(C)C)cc2)cc1 3.45%
COc1ccc(Nc2ncccc2C(=O)O)cc1 -0.34%
CC(C)c1ccc(Nc2ncccc2C(=O)O)cc1 10.4%
CCOC(=O)c1c(C)nc2c(c1C)/C(=N/O)CC(C)(C)C2 5.56%
COc1ccccc1CNC(=O)c1ccc(CS(=O)Cc2cccc(Cl)c2)o1 (configuration not stated) 4.42%
Cc1nn(-c2ccc([N+](=O)[O-])cc2)c2c1C(c1ccc(OC(F)F)cc1)N1C(=N2)C(=O)Nc2ccccc21 (configuration not stated) 6.37%
Cc1ccc(C2c3c(C)nn(-c4ccc([N+](=O)[O-])cc4)c3N=C3C(=O)Nc4ccccc4N32)cc1 (configuration not stated) 3.63%
O=C(c1ccc(F)cc1)C1CCN(C(=S)Nc2ccccc2Cl)CC1 2.44%
Cc1nn(Cc2ccc(Cl)cc2)c(C)c1NC(=O)c1cc(C(C)C)on1 7.7%
Cc1cc(C(=O)Nc2c(C)nn(Cc3c(Cl)cccc3Cl)c2C)no1 -0.07%
Cc1cc(C)n2nc(C(=O)N/N=C/c3c4ccccc4cc4ccccc34)nc2n1 3.03%
CCCCN(CC)Cc1c(C)[nH]c2c(ccc3ccccc32)c1=O 0.96%
COc1ccc(S(=O)(=O)NCc2ccco2)cc1NC(=O)c1ccccc1 3.54%
COc1ccc(S(N)(=O)=O)cc1-c1nnc2c3ccccc3c(C)nn12 6.57%
Cc1nn2c(-c3ccccc3)nnc2c2ccccc12 -0.87%
COc1ccc(S(=O)(=O)NCc2ccco2)cc1N(C)S(=O)(=O)c1ccccc1 2.02%
Cc1ccccc1-c1nnc2c3ccccc3c(C)nn12 -1.91%
COc1ccc(-c2nnc3c4ccccc4c(C)nn23)cc1 4.75%
Cc1ccc(N2C(=O)c3ccc(N)cc3C2=O)cc1 1%
COc1cc(SC)ccc1C(=O)Nc1ccc2c(c1)OCCO2 49.8%
CC(=O)Nc1ccc(OCC(O)Cn2nc(C)nc2C)cc1 (configuration not stated) -1.49%
COc1ccc(CN(C(=O)c2oc3cc(C)c(C)cc3c2C)C2CCS(=O)(=O)C2)cc1OC (configuration not stated) 5.1%
Cc1ccc(Cl)cc1NS(=O)(=O)c1ccc2oc(=O)ccc2c1 15.7%
O=C(COC(=O)c1ccc(OC(F)F)cc1)NC(=O)NC1CCCC1 2.84%
CC(=O)Nc1ccc(NC(=O)CCn2nnc3ccccc32)cc1 -1.57%
C=CCNC(=O)COC(=O)c1cc(S(=O)(=O)N2CCCCC2)ccc1Cl 0.67%
O=C(O)c1cc(-c2ccc(-c3ccc(F)cc3)o2)nc2ccccc12 7.68%
O=C(O)c1cc(-c2cccs2)nc2ccc(F)cc12 -0.75%
COc1ccc(-c2cc(C(=O)O)c3ccccc3n2)c(OC)c1 0.21%
COc1ccc(-c2cc(C(=O)N3CCCC3)c3ccccc3n2)cc1 3%
O=S(=O)(c1ccc(C2CCCCC2)cc1)N1CCOCC1 15.3%
O=C(CO/N=C/c1ccccc1)Nc1c(F)c(F)c(F)c(F)c1F 2.75%
COc1ccc(NC(=O)CN(C)C(=O)CCCc2nc3ccccc3s2)cc1 2.07%
Cc1cc(Cl)ccc1OCCCC(=O)N1CCN(C(=O)c2ccco2)CC1 17.5%
Cc1cc(SCC(=O)c2ccccc2)n2ncc(-c3ccccc3)c2n1 4.59%
Cc1ccc2nc(C)cc(SCC(=O)N/N=C/c3ccco3)c2c1 1.6%
COCCn1c(-c2cccc(Br)c2)nc2c(c(=O)c3ccccc3n2C)c1=O 45.9%
COc1ccc(Cn2c(-c3ccc(C)cc3)nc3c(c(=O)c4ccccc4n3C)c2=O)cc1 3.47%
Cn1c2ccccc2c(=O)c2c(=O)n(Cc3ccco3)c(-c3ccc(C(C)(C)C)cc3)nc21 6.32%
COc1ccc(Cn2c(-c3ccco3)nc3c(c(=O)c4ccccc4n3C)c2=O)cc1 12.4%
COc1ccc(Cn2c(-c3ccccc3C)nc3c(c(=O)c4ccccc4n3C)c2=O)cc1 52.8%
CCc1nc2sc3ccccc3c(=O)c2c(=O)n1Cc1ccco1 10.5%
CCCCCc1nc2c(c(=O)c3ccccc3n2C)c(=O)n1Cc1ccc(OC)cc1 56.9%
COCCn1c(-c2ccc(Cl)cc2)nc2c(c(=O)c3ccccc3n2C)c1=O 8.68%
COc1ccc(N2CCN(CCNS(=O)(=O)c3ccc(C)cc3)CC2)cc1 -1.19%
CCCCOc1ccc(Cl)cc1CSc1n[nH]c(C)n1 -1.27%
CC(NC(=O)c1c(F)cccc1Cl)c1ccc(-n2ccnc2)cc1 (configuration not stated) 2.43%
COc1cnn(-c2ccccc2)c(=O)c1SCc1ccc(Cl)c(Cl)c1 5.77%
Fc1ccccc1NC(=S)N1CCN(C/C=C/c2ccccc2)CC1 0.73%
Cc1ccc(C)c(S(=O)(=O)N/N=C/c2ccc(N(C)C)cc2)c1 -0.72%
c1ccc2c(c1)nc1n2CN(Cc2ccc3c(c2)OCO3)CN1 1.87%
Cc1csc(=O)n1CCC(=O)OCC(=O)NNC(=O)c1ccccc1 -2.48%
COc1ccc(CCn2c(-c3ccccc3)nc3c(c(=O)c4ccccc4n3C)c2=O)cc1 2.88%
COc1ccc(CCn2c(C(C)C)nc3c(c(=O)c4ccccc4n3C)c2=O)cc1 4.88%
Cc1ccc(NC(=O)c2cn(-c3cccc(C)n3)cn2)cc1 3.46%
CC(C)C[C@H](NC(=O)c1nc[nH]c1C(=O)NC1CCN(C(=O)OC(C)(C)C)CC1)C(=O)OC(C)(C)C 0.16%
CC(C)C[C@H](NC(=O)c1nc[nH]c1C(=O)N[C@@H](CC(C)C)C(=O)OC(C)(C)C)C(=O)OC(C)(C)C -5.5%
COc1ccc(Cn2cnc3c4cc(F)ccc4n(C)c3c2=O)cc1 1.16%
Cc1occc1C(=O)Nc1cc(C(C)(C)C)on1 -1.18%
CC(C)(C)c1cc(NC(=O)c2ccco2)no1 2.28%
COc1ccc(N(C(=O)CNC(=O)c2ccco2)C(C(=O)NC2CCCC2)c2cccnc2)cc1 (configuration not stated) -0.22%
NC(=O)c1ccsc1NC(=O)COC(=O)C1CC2CCCC(C1)C2=O (configuration not stated) 1.41%

Reference: PubChem BioAssay AID2391 (Southern Research Specialized Biocontainment Screening …, 2010)
